# Measured values published in PubChem BioAssay (NCI).
# This is part of a sample that, as a whole, favours compounds with a hit. Of some 83,000 tested, about 20% had one in any assay.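 Single-dose data. Exposure time 48 hours. Values below 10 considered active.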 Values without a mark were called inactive. Calls of active or inactive are those of the source.
# Test system: HCT-116 colon
# Assay: NCI-60 one-dose screen, 48 h (100 = growth as untreated, 0 = no growth, -100 = all killed)
# Details: 10 µM unless noted
row,SMILES,growth
1,CO/C=C/C(=O)c1cc2cnc3c(=N)cc(NC(=O)C(C)C)c([nH]1)c23,-55.4% (active)
2,Cc1cc2c(-c3nc4ccccn4c3Nc3cccc4ccccc34)c(O)c(O)cc2c(O)c1-c1c(C)cc2c(-c3nc4ccccn4c3Nc3cccc4ccccc34)c(O)c(O)cc2c1O,-5.99% (active)
3,Cc1cc(N2CCOCC2)nc(N(CCNc2ccnc3cc(Cl)ccc23)Cc2cccs2)n1,-25.1% (active)
4,CCCCCCCC(=O)SCC/C=C/[C@@H]1CC(=O)NCc2cc(ccn2)C2=N[C@@](C)(CS2)C(=O)N[C@@H](C(C)C)C(=O)O1,-17.2% (active)
5,Cc1sc2c(c1C)c(=O)nc1c(-c3nc4ccccc4s3)n[nH]n12,90%
6,CC(C)(C)CC(C)(C)Nc1c(-c2c(O)c3ccccc3oc2=O)nc2c(Cl)cc(C(F)(F)F)cn12,70.4%
7,CCOc1cccc(/C=N/NC(=O)c2ccccc2Nc2ccnc(C(F)(F)F)c2)c1O,14.7%
8,Cc1cc2c(-c3nc4ccccn4c3NC3CCCCC3)c(O)c(O)cc2c(O)c1-c1c(C)cc2c(-c3nc4ccccn4c3NC3CCCCC3)c(O)c(O)cc2c1O,14.2%
9,C=CCC(=O)N[C@H](/C=C/C(=O)O)Cc1ccc(-c2cc(Cl)cc(Cl)c2)cc1,82.5%
10,CN1CCN(c2nc(NCCNc3ccnc4cc(Cl)ccc34)c3ccccc3n2)CC1,6.36% (active)
11,C[C@@H](C[C@H](CCO)c1cc(C(F)(F)F)cc(C(F)(F)F)c1)c1ccc2ccccc2c1,67.6%
